Assay outcomes deposited in PubChem BioAssay by several laboratories.
CCHF vOTU inh-1 – CCHFV vOTU protease inhibitors, primary screen, biochemical, Pep-AMC substrate, fluorescence. AID 651958, 2012. inhibition, % at 11.5 µM. Crimean-Congo hemorrhagic fever virus L polyprotein viral ovarian tumor (vOTU) protease …. actives 0.55% (n = 370,000); note: 0% = vehicle wells with enzyme and 100% = no enzyme wells
Mtb hypoxia inh – PubChem AID 1159583; M. tuberculosis hypoxia-regulated fluorescent reporter, fluorescence; fluorescence inhibition, % (concentration not given with the values); actives 0.1% (n = 300,000); in the data active = fluorescence inhibition mostly above about 23%, no sharp cut-off; inactive = mostly below about 17%
RecA intein inh – Mtb RecA intein splicing inhibitors, primary screen, biochemical, fluorescence, HTS; cell-free RecA intein splicing; actives 0.75% (n = 290,000); Protein RecA (Mycobacterium tuberculosis (strain ATCC 25618 / H37Rv)), P9WHJ3; inhibition, % (concentration not given with the values); in the data active = inhibition above about 30%;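 note: 0% = vehicle wells and 100% = reference inhibitor control wells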
Target sequence (P9WHJ3 whole entry, looked up): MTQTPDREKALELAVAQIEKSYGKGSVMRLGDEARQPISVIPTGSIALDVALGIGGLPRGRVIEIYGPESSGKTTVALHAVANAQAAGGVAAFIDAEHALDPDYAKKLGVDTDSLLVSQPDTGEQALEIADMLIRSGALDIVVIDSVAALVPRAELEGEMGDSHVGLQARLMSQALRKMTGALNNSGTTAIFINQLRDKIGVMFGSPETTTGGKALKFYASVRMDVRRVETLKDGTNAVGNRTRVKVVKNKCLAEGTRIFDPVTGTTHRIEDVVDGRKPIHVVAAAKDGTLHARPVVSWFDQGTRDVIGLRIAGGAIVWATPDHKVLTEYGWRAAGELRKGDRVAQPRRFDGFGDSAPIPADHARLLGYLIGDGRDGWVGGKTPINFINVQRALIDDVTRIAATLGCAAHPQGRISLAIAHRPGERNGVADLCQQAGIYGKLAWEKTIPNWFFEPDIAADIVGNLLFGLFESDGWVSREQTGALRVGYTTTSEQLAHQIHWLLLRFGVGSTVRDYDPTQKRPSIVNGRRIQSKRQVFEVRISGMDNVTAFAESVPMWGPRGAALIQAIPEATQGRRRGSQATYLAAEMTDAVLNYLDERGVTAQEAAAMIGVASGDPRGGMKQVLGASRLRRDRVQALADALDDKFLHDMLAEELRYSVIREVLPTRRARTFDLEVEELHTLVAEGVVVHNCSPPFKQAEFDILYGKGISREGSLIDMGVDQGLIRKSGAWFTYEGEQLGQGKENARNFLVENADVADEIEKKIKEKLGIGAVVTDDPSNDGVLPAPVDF
PfHsp40 rescue – rescue of yeast from PfHsp40 toxicity, primary screen, S. cerevisiae, ATP luminescence; S. cerevisiae expressing PfHsp40, growth rescue; actives 0.68% (n = 340,000); growth rescue, % at 12.5 µM; in the data active = growth rescue above about 28%, passing the limit was not always enough;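 note: yeast W303a lacking pdr1 and pdr3 grown in galactose medium; growth measured after three days at 30 °C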
Mtb bLac sens – beta-lactam sensitization of Mtb H37Rv, H37Rv. M. tuberculosis H37Rv growth with meropenem, percent inhibition. actives 0.27% (n = 330,000). AID 434955, 2010. inhibition, % at 25 µM; call rule not given here;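 note: growth measured after seven days incubation then overnight dye step; 0% = bacteria only wells and 100% = bacteria with antibiotic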
CCHF vOTU inh-2 – CCHFV vOTU protease inhibitors, confirmation, biochemical, Pep-AMC substrate, fluorescence; shares compounds with CCHF vOTU inh-1; Recombinant CCHFV vOTU; inhibition, % at 11.5 µM; actives 17% (n = 1,900); AID 686976, 2013
The depositor's hits bear a star; / = no result shown. The list is not random: actives were taken first. Their share in the collection is about 1.7%. Cut-off read from the data, not from the text of the source, unless noted: active = inhibition above about 30%; inactive = the rest.

SMILES | CCHF vOTU inh-1 | Mtb hypoxia inh | RecA intein inh | PfHsp40 rescue | Mtb bLac sens | CCHF vOTU inh-2
CN=C(Nc1cccnc1)c1cccc(C(F)(F)F)c1 | 49.4* | 11.1 | -1.6 | -2.2 | -4.2 | -14.5
COc1ccc(C(=O)NNC(=O)c2cc(C)nc3ccccc23)cc1 | -7.2 | -1.7 | / | 0.0 | -0.8 | /
CNC(=S)NN=Cc1cn(Cc2c(F)cccc2Cl)c2ccccc12 | / | 2.2 | / | / | / | /
CC(C)(C)c1cc[n+](/C(C(=S)Nc2ccccc2F)=C(/[O-])c2ccc3c(c2)OCCO3)cc1 | 6.0 | 3.9 | 6.6 | -1.1 | 15.3 | /
O=C(/C=C/Nc1ccccc1)c1ccc(Cl)cc1Cl | -1.6 | 4.4 | 4.9 | 0.4 | 0.1 | /
CN=C1c2cc3cc(OC)ccc3n2CCN1Cc1ccccc1 | 37.3* | -77.7 | 1.5 | 1.4 | / | -9.3
CCC(C(=O)O)n1cnc2scc(-c3ccc(C)c(C)c3)c2c1=O (stereo unspecified) | -5.2 | -5.0 | 0.0 | -1.8 | 0.9 | /
O=C(NN=Cc1ccc(OC(F)F)cc1)c1ccc(Br)cc1 | / | 2.8 | / | / | / | /
O=C1C=CC(=O)N1c1ccc(Nc2ccccc2)cc1 | 41.1* | 2.7 | / | 235.8* | / | -15.6
O=C(NC(=S)Nc1ccccc1N1CCCC1)c1ccc(F)cc1 | 31.9* | 0.4 | 7.1 | 0.7 | -0.6 | 33.4*
O=C(O)CSc1cc(C(=O)c2cc(F)ccc2O)cn2c(=O)c3c(-c4ccccc4)csc3nc12 | 32.9* | 11.4 | 8.8 | 1.0 | 3.5 | 6.3
Clc1ccc(-c2n[nH]c3c2CCCC3)cc1 | 12.6 | -5.2 | -1.0 | -0.7 | 97.0 | /
CCCCC1CC1C(NC(=O)c1ccco1)c1ccc(Cl)cc1 (stereo unspecified) | / | 19.7 | / | / | / | /
CC1(C)CC2CC(C)(CN2C(=O)COC(=O)c2ccccc2C(F)(F)F)C1 (stereo unspecified) | 33.3* | / | / | 0.2 | -6.0 | 16.2
COC(=O)C1=C(C(=O)OC)SC2(S1)C(C(=O)OC)=C(C(=O)OC)Sc1c2ssc1=O | 31.8* | / | / | 18.7 | / | 8.6
CC1CN(C(C)CO)C(=O)Cc2cc(NC(=O)Nc3ccc(C(F)(F)F)cc3)ccc2OC1CN(C)S(=O)(=O)c1cn(C)cn1 (stereo unspecified) | / | -12.6 | / | / | / | /
CC(=O)Nc1ccc(S(=O)(=O)NC2=C(N3CCN(C)CC3)C(=O)c3ccccc3C2=O)cc1 | 52.8* | -0.4 | 6.7 | -0.5 | -2.0 | 29.5*
CCOC(=O)C1=C(CC)Nc2ccccc2N/C1=N\S(=O)(=O)c1ccc(C(=O)OCC)cc1 | 30.2* | -1.9 | 3.0 | -0.5 | -3.8 | 5.5
CCN(C(=S)NC(=O)c1ccco1)c1cccc2ccccc12 | 46.1* | 6.1 | / | 0.4 | 51.8 | -44.0
NC1=CC(=O)C(=O)c2ccccc21 | 20.0 | -8.6 | / | 0.6 | / | /
C/C(=N\NC(=O)c1cc(O)ccc1O)c1cccc(NC(=O)c2ccc(Cl)cc2)c1 | 5.6 | / | -5.3 | -1.6 | 2.5 | /
Cc1[nH][nH]c(=O)c1N=Nc1ccccc1Cl | 9.3 | 16.8 | 3.4 | 0.5 | 4.8 | /
O=C(COc1ccc2ccccc2c1)Nc1cccc(C(=O)Nc2ccccc2C(=O)O)c1 | 33.7* | 4.9 | 6.4 | 37.1* | 81.1 | 24.1
CC(C)C(=O)NC(c1cccs1)c1cc([N+](=O)[O-])c2cccnc2c1O (stereo unspecified) | / | 7.6 | 1.1 | 1.3 | -4.3 | /
O=C1N/C(=N/Nc2ccccc2)S/C1=C\c1ccccc1 | 32.1* | -0.5 | 11.2 | 0.4 | 82.5 | 9.4
SMILES | CCHF vOTU inh-1 | Mtb hypoxia inh | RecA intein inh | PfHsp40 rescue | Mtb bLac sens | CCHF vOTU inh-2
CCCCC1CN=C(N)N1CC(C)(C)C (stereo unspecified) | / | 6.8 | / | / | / | /
COc1ccccc1C(NC(C)=O)c1cc(Cl)c2cccnc2c1O (stereo unspecified) | -11.2 | 15.4 | -0.6 | -0.9 | -2.2 | /
CC#CCN1c2ccccc2[C@]23CC(C(=O)OC)N(C(=O)C4CCC4)C2=NC(C(=O)OC)=C(C(=O)OC)C13 (stereo partly specified) | / | 0.5 | / | / | / | /
COC(=O)C1=C(c2ccc(S(C)(=O)=O)cc2)CC2CCC1N2C (stereo unspecified) | / | 5.8 | / | / | / | /
Cc1ccc(S(=O)(=O)Nc2c(C)n(C)n(-c3ccccc3)c2=O)cc1C(=O)OC(C)C(=O)N(C)c1ccccc1 (stereo unspecified) | -1.1 | 7.5 | -3.7 | -0.6 | -6.6 | /
COc1cc(/C=N/NC(=O)c2cc[n+]([O-])cc2)ccc1O | 30.4* | / | 0.1 | 0.1 | -13.0 | -11.0
CN(C)c1ccc(C=c2c3cc(O)ccc3n3c2cc(-c2ccccc2)[n+]3C)cc1 | 46.5* | / | / | 294.6* | / | 41.0*
CC(=O)Nc1c([N+](=O)[O-])cc2c3c(cccc13)CC2 | 33.4* | / | / | / | / | -16.3
Cc1nc(-c2ccccn2)nc(N2CCOCC2)c1Cl | 1.6 | 5.0 | -0.6 | 0.0 | 86.2 | /
Cc1cc(C(=O)N/N=C2\CC(=O)c3ccccc32)c(C)n1-c1ccccc1 | 30.0* | / | 11.6 | -1.0 | -3.8 | -5.2
CN1CCCC1CCNC(=O)c1c(-c2ccsc2)sc2ccccc12 (stereo unspecified) | / | 1.8 | / | / | / | /
COc1cc(OC)c([N+](=O)[O-])cc1/C=N/NC(=O)c1ccncc1 | 34.1* | / | -1.9 | -1.8 | 98.5 | 4.8
COc1ccc(NC(=O)Nc2ccc3c(c2)CC(=O)N(C(C)CO)CC(C)C(CN(C)Cc2ccc(C(=O)O)cc2)O3)cc1 (stereo unspecified) | / | 8.8 | / | / | / | /
CS(=O)(=O)N(Cc1ccccc1)c1ccc(C(=O)NCC2CCCO2)cc1 (stereo unspecified) | 35.0* | -4.9 | 5.0 | -0.7 | -14.1 | -6.0
O=C(NC(Cc1ccccc1)C(=O)OCc1ccccc1)c1nc[nH]c1C(=O)NC(c1ccccc1)c1ccccc1 (stereo unspecified) | / | 8.9 | / | / | / | /
CC1CN(C(C)CO)C(=O)c2cc(NS(=O)(=O)c3ccc(Cl)cc3)ccc2OC1CN(C)Cc1ccncc1 (stereo unspecified) | / | 2.6 | / | / | / | /
O=C(Oc1ccc2[nH]cc(CCN3C(=O)c4ccccc4C3=O)c2c1)c1ccco1 | 36.2* | 11.5 | 3.7 | 1.5 | 9.5 | -23.9
C/C(=N\NC(=S)NCCc1ccccc1)c1ccc(Cl)cc1 | 12.5 | / | 1.2 | 0.2 | 56.9 | /
CN(c1ccccc1)c1ccc(/C=C(\CCC(=O)O)c2nc3ccccc3s2)cc1[N+](=O)[O-] | 35.5* | 8.7 | 6.8 | -0.5 | -3.3 | 28.6
CN(C)c1ccc(C(=O)NN=Cc2cc(Br)cc(Br)c2O)cc1 | / | 15.5 | / | / | / | /
CCOc1ccc(NC(=O)CC2CC(C)(C)OC2=O)cc1 (stereo unspecified) | 10.0 | / | -0.6 | -0.2 | -4.5 | /
O=[N+]([O-])C=C1NCCN1Cc1ccc(Cl)nc1 | / | 5.0 | / | / | / | /
O=C(C1=CC(c2csc3ccccc23)CC(OCc2ccc(CO)cc2)O1)N1CCOCC1 (stereo unspecified) | / | 19.8 | / | / | / | /
CCCNc1nc(C)cc(-c2cc(C(=O)NCc3ccccc3)on2)n1 | 8.7 | 15.3 | 0.3 | 6.1 | 8.2 | /
OC(c1ccccc1)(c1ccccc1)C1CCN(CCCOc2cccc(Cl)c2)CC1 | 37.5* | / | / | / | / | -0.9
